Some structures have more than one record in an assay (separate samples or runs), and their calls can disagree. Calls of active or inactive are those of the source. The calls were made as follows: active = hit-call score of the fitted dose curve at least 0.9, where 1 is the maximum; inactive = score below 0.9.
Assays:
[1] = read-out: Fatty acid synthase (Homo sapiens) (UniProt P49327); experiment: LTEA_HepaRG_FASN: Life Technologies and Expression Analysis (LTEA) Assay for Fatty Acid Synthase (FASN) using HepaRG (AID 2283448); conditions: mRNA level, 48 h; actives raise or lower the signal
Method in brief: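 Transcript-level assay: HepaRG liver cells are treated for 48 h across an eight-point range topping at 100 uM, and FASN mRNA, normalized to three housekeeping genes, is compared with DMSO controls in both directions.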

[2] = read-out: Cyclin D2 (CCND2), CCND2 (gene 894); experiment: LTEA_HepaRG_CCND2: Life Technologies and Expression Analysis (LTEA) Assay for Cyclin D2 (CCND2) using HepaRG (AID 2283449); conditions: mRNA level, 48 h; actives raise or lower the signal
Method in brief: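 Read-out is CCND2 mRNA level measured by qRT-PCR in human HepaRG liver cells and normalised to three housekeeping genes. Chemicals were applied for 48 h at up to 100 uM, with gain or loss fitted relative to 0.5% DMSO.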

[3] = read-out: Cyclin Dependent Kinase Inhibitor 1A (CDKN1A), CDKN1A (gene 1026); experiment: LTEA_HepaRG_CDKN1A: Life Technologies and Expression Analysis (LTEA) Assay for Cyclin Dependent Kinase Inhibitor 1A (CDKN1A) using HepaRG (AID 2283450); conditions: mRNA level, 48 h; actives raise or lower the signal
Method in brief: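 Cryopreserved HepaRG cells were plated and cultured 48 h, then switched to serum-free induction medium. Chemicals (eight half-log concentrations, top 100 uM, 0.5% DMSO) were applied for 48 h. Lysates underwent qRT-PCR for CDKN1A with housekeeping normalization.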

[4] = read-out: Cyclin D1 (CCND1), CCND1 (gene 595); experiment: LTEA_HepaRG_CCND1: Life Technologies and Expression Analysis (LTEA) Assay for Cyclin D1 (CCND1) using HepaRG (AID 2283451); conditions: mRNA level, 48 h; actives raise or lower the signal
Method in brief: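 Human liver HepaRG line; 48 h dosing, 8 conc. ≤100 uM, 0.5% DMSO; TaqMan qRT-PCR mRNA, 3 housekeeping genes; bidirectional curve fit vs DMSO.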

[5] = read-out: catalase (CAT), CAT (gene 847); experiment: LTEA_HepaRG_CAT: Life Technologies and Expression Analysis (LTEA) Assay for catalase (CAT) using HepaRG (AID 2283452); conditions: mRNA level, 48 h; actives raise or lower the signal
Method in brief: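 Expression of CAT was quantified by TaqMan qRT-PCR with ACTB/GAPDH/POLR2A normalization after 48 h chemical exposure of HepaRG. Eight-point half-log series, top 100 uM, in 0.5% DMSO; gain or loss fitted against vehicle.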

[6] = read-out: flavin-containing dimethylaniline monooxygenases 3 (FMO3), FMO3 (gene 2328); experiment: LTEA_HepaRG_FMO3: Life Technologies and Expression Analysis (LTEA) Assay for flavin-containing dimethylaniline monooxygenases 3 (FMO3) using HepaRG (AID 2283453); conditions: mRNA level, 48 h; actives raise or lower the signal;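 as to AC50: FMO3 transcript by TaqMan qRT-PCR normalized to ACTB GAPDH and POLR2A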
Method in brief: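 HepaRG, 48 h exposure, 8-pt half-log series from 100 uM, 0.5% DMSO vehicle, duplicates; FMO3 transcript by Fluidigm TaqMan qRT-PCR, housekeeping-normalized; gain/loss fit vs DMSO.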

[7] = read-out: Cytochrome P450 (CYP1A1), CYP1A1 (gene 1543); experiment: LTEA_HepaRG_CYP1A1: Life Technologies and Expression Analysis (LTEA) Assay for Cytochrome P450 (CYP1A1) using HepaRG (AID 2283454); conditions: mRNA level, 48 h; actives raise or lower the signal
Method in brief: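 Induction of CYP1A1 mRNA in a human hepatic cell line was measured 48 h after dosing, with 1 mM phenobarbital as induction positive control and 0.5% DMSO vehicle as baseline for bidirectional curve fitting.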

[8] = read-out: CFLAR gene, CFLAR (gene 8837); experiment: LTEA_HepaRG_CFLAR: Life Technologies and Expression Analysis (LTEA) Assay for CFLAR gene using HepaRG (AID 2283455); conditions: mRNA level, 48 h; actives raise or lower the signal
Method in brief: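 HepaRG, 48 h exposure, 8-pt conc-response (100 uM top, half-log), 0.5% DMSO vehicle, duplicates. CFLAR expression by qRT-PCR; ACTB/GAPDH/POLR2A normalization; gain or loss fit vs DMSO baseline.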

[9] = read-out: Forkhead box O1 (FOXO1), FOXO1 (gene 2308); experiment: LTEA_HepaRG_FOXO1: Life Technologies and Expression Analysis (LTEA) Assay for Forkhead box O1 (FOXO1) using HepaRG (AID 2283456); conditions: mRNA level, 48 h; actives raise or lower the signal
Method in brief: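 Readout is FOXO1 transcript level by multiplexed qRT-PCR against three housekeeping genes, curve-fitted in both directions relative to 0.5% DMSO vehicle. Human HepaRG cultures received chemicals for 48 h, up to 100 uM in half-log steps.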

[10] = read-out: growth arrest and DNA damage 45 (GADD45A), GADD45A (gene 1647); experiment: LTEA_HepaRG_GADD45A: Life Technologies and Expression Analysis (LTEA) Assay for growth arrest and DNA damage 45 (GADD45A) using HepaRG (AID 2283458); conditions: mRNA level, 48 h; actives raise or lower the signal
Method in brief: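 Human HepaRG liver cells are treated in duplicate for 48 h with chemicals in 0.5% DMSO, highest concentration 100 uM. Expression is read by qRT-PCR and analyzed in both directions against vehicle.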

[11] = read-out: Forkhead box O3 (FOXO3), FOXO3 (gene 2309); experiment: LTEA_HepaRG_FOXO3: Life Technologies and Expression Analysis (LTEA) Assay for Forkhead box O3 (FOXO3) using HepaRG (AID 2283459); conditions: mRNA level, 48 h; actives raise or lower the signal
Method in brief: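 HepaRG, 48 h post-dose; 8 conc., half-log from 100 uM, 0.5% DMSO, duplicates; serum-free induction medium. Readout: FOXO3 mRNA, TaqMan qRT-PCR, housekeeping-normalized. Bidirectional curve fit vs DMSO baseline.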

[12] = read-out: ABC Transporter (ABCB1), ABCB1 (gene 5243); experiment: LTEA_HepaRG_ABCB1: Life Technologies and Expression Analysis (LTEA) Assay for ABC Transporter (ABCB1) using HepaRG (AID 2283460); conditions: mRNA level, 48 h; actives raise or lower the signal
Method in brief: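 Expression of ABCB1 was quantified by qRT-PCR against three housekeeping genes after human HepaRG cultures received test chemicals for 48 hours. Concentrations spanned eight half-log steps topping at 100 uM in 0.5% DMSO; gain or loss of signal was fitted relative to vehicle.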

[13] = read-out: growth arrest and DNA damage 45 (GADD45B), GADD45B (gene 4616); experiment: LTEA_HepaRG_GADD45B: Life Technologies and Expression Analysis (LTEA) Assay for growth arrest and DNA damage 45 (GADD45B) using HepaRG (AID 2283461); conditions: mRNA level, 48 h; actives raise or lower the signal
Method in brief: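 Values are bidirectional concentration-response fits against 0.5% DMSO controls. Underlying data: qRT-PCR mRNA levels in human HepaRG liver cells treated 48 h in serum-free induction medium, eight concentrations topping at 100 uM.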

[14] = read-out: ABC Transporter (ABCC3), ABCC3 (gene 8714); experiment: LTEA_HepaRG_ABCC3: Life Technologies and Expression Analysis (LTEA) Assay for ABC Transporter (ABCC3) using HepaRG (AID 2283462); conditions: mRNA level, 48 h; actives raise or lower the signal
Method in brief: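 Differentiated HepaRG liver cells receive test chemicals at eight concentrations (max 100 uM) for 48 h. Expression of ABCC3 is quantified by qRT-PCR against ACTB, GAPDH and POLR2A, and activity is fitted in both directions against the DMSO control.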

[15] = read-out: ABC Transporter (ABCB11), ABCB11 (gene 8647); experiment: LTEA_HepaRG_ABCB11: Life Technologies and Expression Analysis (LTEA) Assay for ABC Transporter (ABCB11) using HepaRG (AID 2283463); conditions: mRNA level, 48 h; actives raise or lower the signal
Method in brief: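 ABCB11 transcript levels are read by Fluidigm TaqMan qRT-PCR after 48 h chemical treatment of human HepaRG cells. Concentrations span 100 uM downward in half-log steps with 0.5% DMSO; gain or loss is fitted against DMSO controls.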

[16] = read-out: ABC Transporter (ABCC2), ABCC2 (gene 1244); experiment: LTEA_HepaRG_ABCC2: Life Technologies and Expression Analysis (LTEA) Assay for ABC Transporter (ABCC2) using HepaRG (AID 2283464); conditions: mRNA level, 48 h; actives raise or lower the signal
Method in brief: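 Gene expression of ABCC2 was determined by qRT-PCR in HepaRG cells exposed 48 h to chemicals (highest 100 uM, half-log dilutions). Activity was fitted in both directions relative to 0.5% DMSO vehicle.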

[17] = read-out: Broad substrate specificity ATP-binding cassette transporter ABCG2 (Homo sapiens) (UniProt Q9UNQ0); experiment: LTEA_HepaRG_ABCG2: Life Technologies and Expression Analysis (LTEA) Assay for ABC Transporter (ABCG2) using HepaRG (AID 2283465); conditions: mRNA level, 48 h; actives raise or lower the signal
Method in brief: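 Read-out is ABCG2 mRNA induction or loss quantified by qRT-PCR after 48 h chemical treatment of human HepaRG cells, normalized to three housekeeping genes. Concentrations reached 100 uM top in half-log steps; fitting was bidirectional against 0.5% DMSO.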

[18] = read-out: ATP-citrate lyase (ACLY), ACLY (gene 47); experiment: LTEA_HepaRG_ACLY: Life Technologies and Expression Analysis (LTEA) Assay for ATP-citrate lyase (ACLY) using HepaRG (AID 2283466); conditions: mRNA level, 48 h; actives raise or lower the signal
Method in brief: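 HepaRG, 48 h exposure, 8-pt half-log dilutions (top 100 uM), 0.5% DMSO. Readout: ACLY mRNA, TaqMan qRT-PCR, housekeeping-normalized (ACTB/GAPDH/POLR2A). Bidirectional curve fit vs DMSO.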

[19] = read-out: Peroxisomal acyl-coenzyme A oxidase 1 (ACOX1) gene, ACOX1 (gene 51); experiment: LTEA_HepaRG_ACOX1: Life Technologies and Expression Analysis (LTEA) Assay for Peroxisomal acyl-coenzyme A oxidase 1 (ACOX1) gene using HepaRG (AID 2283467); conditions: mRNA level, 48 h; actives raise or lower the signal
Method in brief: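 Measured by qRT-PCR against three housekeeping genes: ACOX1 transcript change in human HepaRG cells after 48 h dosing. Concentrations ran up to 100 uM in half-log steps. Curves were fitted bidirectionally relative to 0.5% DMSO.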

[20] = CEETOX_H295R_TESTO: CeeTox H295R High-throughput Steroidogenesis Assay for Testosterone (TESTO) (AID 2283457); conditions: actives raise or lower the signal
Method in brief: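 Testosterone synthesis is assessed in human adrenocortical H295R cells after 48 h of chemical exposure, using HPLC-MS/MS of extracted medium. Activity is fitted in both directions against DMSO control.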

Measured: AC50

Broad substrate specificity ATP-binding cassette transporter ABCG2 (Homo sapiens), sequence (Q9UNQ0 whole entry, looked up): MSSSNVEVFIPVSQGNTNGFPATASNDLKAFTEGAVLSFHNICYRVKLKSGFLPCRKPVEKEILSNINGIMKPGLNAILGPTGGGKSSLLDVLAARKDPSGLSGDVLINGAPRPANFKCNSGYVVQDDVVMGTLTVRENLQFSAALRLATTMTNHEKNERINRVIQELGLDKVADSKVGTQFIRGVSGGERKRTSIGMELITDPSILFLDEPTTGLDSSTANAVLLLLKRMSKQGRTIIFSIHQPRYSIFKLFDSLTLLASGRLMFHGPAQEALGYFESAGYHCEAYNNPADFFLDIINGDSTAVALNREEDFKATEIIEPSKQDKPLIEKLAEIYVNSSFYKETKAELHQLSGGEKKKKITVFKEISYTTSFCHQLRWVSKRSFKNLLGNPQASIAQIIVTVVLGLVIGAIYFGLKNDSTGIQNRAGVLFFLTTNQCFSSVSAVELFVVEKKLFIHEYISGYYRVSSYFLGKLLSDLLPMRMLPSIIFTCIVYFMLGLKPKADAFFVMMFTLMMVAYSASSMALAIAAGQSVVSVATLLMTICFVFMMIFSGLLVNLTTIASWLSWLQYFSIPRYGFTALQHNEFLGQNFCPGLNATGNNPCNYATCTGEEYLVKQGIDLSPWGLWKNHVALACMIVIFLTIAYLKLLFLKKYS
Fatty acid synthase (Homo sapiens), sequence (P49327 whole entry, looked up): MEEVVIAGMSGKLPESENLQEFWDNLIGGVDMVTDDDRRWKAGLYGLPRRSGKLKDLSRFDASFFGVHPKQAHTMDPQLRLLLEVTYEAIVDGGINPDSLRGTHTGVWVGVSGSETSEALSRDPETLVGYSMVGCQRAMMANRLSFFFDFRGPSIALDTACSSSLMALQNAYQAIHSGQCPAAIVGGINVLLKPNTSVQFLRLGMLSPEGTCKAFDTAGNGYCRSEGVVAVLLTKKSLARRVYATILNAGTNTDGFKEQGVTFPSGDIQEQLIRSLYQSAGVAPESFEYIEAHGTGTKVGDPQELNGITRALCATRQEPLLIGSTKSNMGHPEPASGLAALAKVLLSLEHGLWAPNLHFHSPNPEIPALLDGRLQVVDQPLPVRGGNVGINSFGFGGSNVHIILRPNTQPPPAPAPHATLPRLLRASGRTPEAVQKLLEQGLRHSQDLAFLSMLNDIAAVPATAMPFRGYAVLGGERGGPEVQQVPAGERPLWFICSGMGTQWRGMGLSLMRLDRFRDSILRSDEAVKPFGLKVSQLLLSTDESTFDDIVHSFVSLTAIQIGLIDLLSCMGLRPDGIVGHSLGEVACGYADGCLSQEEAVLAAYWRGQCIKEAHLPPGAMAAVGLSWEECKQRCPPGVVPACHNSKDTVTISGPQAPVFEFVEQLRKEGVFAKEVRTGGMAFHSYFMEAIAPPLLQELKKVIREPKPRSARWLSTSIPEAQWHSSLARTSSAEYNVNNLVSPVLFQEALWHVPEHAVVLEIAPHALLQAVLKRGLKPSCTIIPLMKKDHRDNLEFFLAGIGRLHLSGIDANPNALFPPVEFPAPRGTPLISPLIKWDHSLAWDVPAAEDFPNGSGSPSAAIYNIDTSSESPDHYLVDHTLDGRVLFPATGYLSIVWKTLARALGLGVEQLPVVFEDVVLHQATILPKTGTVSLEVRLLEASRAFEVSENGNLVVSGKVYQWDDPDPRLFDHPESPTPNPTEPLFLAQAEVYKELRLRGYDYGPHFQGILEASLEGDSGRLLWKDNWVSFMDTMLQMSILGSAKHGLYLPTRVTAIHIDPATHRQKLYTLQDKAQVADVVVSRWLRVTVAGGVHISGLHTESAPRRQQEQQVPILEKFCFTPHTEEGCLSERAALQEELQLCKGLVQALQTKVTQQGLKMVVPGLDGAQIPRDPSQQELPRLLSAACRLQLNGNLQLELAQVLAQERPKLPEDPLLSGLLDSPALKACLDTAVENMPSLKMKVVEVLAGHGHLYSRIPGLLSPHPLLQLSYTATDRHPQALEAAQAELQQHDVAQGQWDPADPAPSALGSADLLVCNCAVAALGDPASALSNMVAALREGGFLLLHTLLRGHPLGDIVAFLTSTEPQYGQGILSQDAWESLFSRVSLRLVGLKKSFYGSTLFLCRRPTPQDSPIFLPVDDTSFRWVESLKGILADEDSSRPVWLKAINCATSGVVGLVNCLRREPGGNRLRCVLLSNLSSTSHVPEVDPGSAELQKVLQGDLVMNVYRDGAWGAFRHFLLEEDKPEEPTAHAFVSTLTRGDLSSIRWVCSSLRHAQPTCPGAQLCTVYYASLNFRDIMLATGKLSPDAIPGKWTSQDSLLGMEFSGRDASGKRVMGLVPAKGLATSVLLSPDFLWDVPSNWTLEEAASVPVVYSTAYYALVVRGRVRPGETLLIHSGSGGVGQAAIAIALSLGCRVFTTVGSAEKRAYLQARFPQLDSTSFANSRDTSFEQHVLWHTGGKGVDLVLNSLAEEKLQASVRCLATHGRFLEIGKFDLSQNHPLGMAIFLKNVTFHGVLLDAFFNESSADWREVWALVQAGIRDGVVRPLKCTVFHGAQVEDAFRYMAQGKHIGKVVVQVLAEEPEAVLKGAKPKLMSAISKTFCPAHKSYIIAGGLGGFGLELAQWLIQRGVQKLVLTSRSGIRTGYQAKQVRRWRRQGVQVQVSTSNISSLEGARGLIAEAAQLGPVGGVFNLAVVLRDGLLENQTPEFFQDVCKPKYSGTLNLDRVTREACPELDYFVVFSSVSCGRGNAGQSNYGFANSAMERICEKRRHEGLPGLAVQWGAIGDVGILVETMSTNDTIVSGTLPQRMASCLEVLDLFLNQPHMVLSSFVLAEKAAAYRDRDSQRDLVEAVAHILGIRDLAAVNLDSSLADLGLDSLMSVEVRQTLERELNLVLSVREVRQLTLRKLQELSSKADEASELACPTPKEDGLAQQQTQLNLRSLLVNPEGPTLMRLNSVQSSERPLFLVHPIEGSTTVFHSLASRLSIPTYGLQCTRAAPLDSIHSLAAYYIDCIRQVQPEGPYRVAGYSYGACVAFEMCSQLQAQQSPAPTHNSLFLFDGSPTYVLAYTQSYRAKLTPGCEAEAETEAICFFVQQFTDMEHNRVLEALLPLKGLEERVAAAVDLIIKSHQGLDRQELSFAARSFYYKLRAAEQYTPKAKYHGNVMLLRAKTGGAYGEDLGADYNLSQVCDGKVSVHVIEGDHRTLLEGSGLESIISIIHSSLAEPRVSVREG

CCCCCCC(=O)O
active: [7] 59.9 µM
not listed: [19] | [20]
inactive: all other assays above

COCC(C)O (stereo unspecified)
not listed: [16] | [19] | [20]
inactive: all other assays above

CN1CCC[C@H]1c1cccnc1
active: [7] 70.6 µM
not listed: [19] | [20]
inactive: all other assays above

CCCCC(CC)COC(=O)CCCCC(=O)OCC(CC)CCCC (stereo unspecified)
not listed: [16] | [19] | [20]
inactive: all other assays above

O=C(OCCOCCOC(=O)c1ccccc1)c1ccccc1
active: [7] 50 µM
not listed: [20]
inactive: all other assays above

CCC(=C(c1ccc(O)cc1)c1ccc(OCCN(C)C)cc1)c1ccccc1
active: [7] 93.3 µM | [8] 97.3 µM | [9] 82.6 µM | [14] 82.1 µM
not listed: [16] | [19]
inactive: all other assays above

OCCC(F)(F)C(F)(F)C(F)(F)C(F)(F)C(F)(F)C(F)(F)C(F)(F)C(F)(F)F
not listed: [19] | [20]
inactive: all other assays above

CC(=O)CC(C)(C)O
not listed: [19] | [20]
inactive: all other assays above

O=[N+]([O-])c1ccc(O)cc1
inactive: [1] | [2] | [3] | [4] | [5] | [6] | [7] | [8] | [9] | [10] | [11] | [12] | [13] | [14] | [15] | [16] | [17] | [18]
active: [7] 78.2 µM

CC(=O)NC1(c2cccc(F)c2)CCN(CC[C@@]2(c3ccc(Cl)c(Cl)c3)CN(c3ccccc3)C(=O)CO2)CC1
active: [6] 13.1 µM | [7] 20 µM | [8] 56.1 µM | [12] 68.7 µM | [15] 20.8 µM | [16] 71.9 µM
not listed: [19] | [20]
inactive: all other assays above

ClC1=C(Cl)C(Cl)(Cl)C(Cl)=C1Cl
not listed: [16] | [19] | [20]
inactive: all other assays above

CCCCCCCCCCCCc1ccccc1S(=O)(=O)O
active: [1] 74.5 µM | [5] 88.9 µM | [6] 83.3 µM | [7] 30.6 µM | [9] 88.4 µM | [11] 87.9 µM | [15] 85.7 µM | [17] 50 µM
not listed: [16] | [19] | [20]
inactive: all other assays above

CC[C@H](C)[C@@H](C(=O)O)n1sc2ccccc2c1=O
active: [7] 50 µM
not listed: [16] | [19] | [20]
inactive: all other assays above

— PubChem BioAssay (EPA / NIEHS)
